HCMV antiviral: human cytomegalovirus inhibition; AID 1259415; activity change, negative = inhibition, % at 57.5 µM; HFF cells, HCMV-luciferase reporter, 72 h; stronger effect = lower value; 410,000 tested, 4.5% active; in the data active = activity change below about -60%; inconclusive = no clear call, values can overlap the other calls; inactive = above about -39%
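Two compound doses tested in HFFs infected with HCMV-luciferase, MOI 1 PFU/cell, 72 h at 37C. Lysate luminescence read with OneGlo; data normalized against buffer-only and 10uM Salinomycin inhibitor controls.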
MARV entry inh: Marburg virus entry inhibition. Marburg virus pseudotyped entry inhibition, cell reporter. 300,000 tested, 1.8% active. Potency, µM (doses to about 37.8 µM), usual class: inhibitors; calls by dose curve; tested in HEK293 cells
HCV inh: HCV inhibition; Huh7.5.1 HCVcc-Cre infection, luciferase reporter, 44 h; Potency, µM (doses to about 41.8 µM), usual class: inhibitors; 340,000 tested, 3.4% active; active = well fitted inhibition curve with a large enough effect; inconclusive = small, poorly fitted or top-dose-only effect, or another doubt; inactive = no such curve, though single readings can be large or run the other way
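Cells seeded at 1,000/well and cultured 4 h, then compounds added followed by HCVcc-Cre virus (~0.5 moi). After 44 h further culture, luciferase substrate was added, plates held 15 min at room temperature, and luminescence read for 15 sec.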
Lassa entry inh: inhibitors of Lassa virus binding or cell entry; Lassa virus pseudotype entry inhibition, cell reporter; Potency, µM (series often up to 37.9 µM), hits mostly inhibitors; 300,000 tested, 1.2% active; AID 540256; calls by dose curve; tested in HEK293 cells; note: nearly all actives have a fitted effect of over 50% in size
FMDV inh: foot and mouth disease virus antiviral activity; FMDV antiviral cell-based qHTS; Potency, µM (top dose mostly 57.9 µM), usual class: inhibitors; 410,000 tested, 1.2% active; calls by dose curve; tested in HEK293T cells; note: read-out not given here; nearly all actives have a fitted effect of over 45% in size
Each line names hits and unclear results; the compound was inactive in the other large screens. Shown are actives, neighbours in structure and some others; about 7.9% of the full set was active somewhere.

Cc1nc2cc(NC(=O)c3ccc([N+](=O)[O-])s3)ccc2s1	HCMV antiviral -94, MARV entry inh inconclusive, HCV inh inconclusive, Lassa entry inh inconclusive
CCc1ccccc1NC(=O)C1(S(=O)(=O)c2ccc(Cl)cc2)CC1	none (no result: HCV inh)
Cn1c(=O)c2c(nc(Br)n2Cc2ccccc2Cl)n(C)c1=O	MARV entry inh inconclusive, HCV inh inconclusive, FMDV inh inconclusive
O=C(CSC1=Nc2ccccc2C2CC=NN12)Nc1ccc2c(c1)OCO2 (stereo not given)	MARV entry inh inconclusive, HCV inh inconclusive, FMDV inh 20µM
Cc1ccc(NC(=S)NCC2CCN(C(C)c3ccccc3)C2)cc1C (stereo not given)	HCMV antiviral -62.8 (no result: MARV entry inh, Lassa entry inh)
O=CN1N=C(c2ccccc2)CC1c1ccccc1[N+](=O)[O-] (stereo not given)	none
CCC(CO)Oc1cc(NC(=O)c2ccc([N+](=O)[O-])cc2)c2ncn(C(C)C)c2c1 (stereo not given)	none (no result: MARV entry inh, Lassa entry inh)
COC(=O)C(=Cc1ccc(-c2ccsc2C(=O)OC)o1)C(=O)OC	none
CCN1CCC(N(Cc2ccc3c(c2)OCO3)C(=O)Nc2ccccc2OC)CC1	none (no result: MARV entry inh, HCV inh)
O=S(=O)(Nc1ccc(F)cc1F)c1ccc(Br)s1	Lassa entry inh inconclusive (no result: HCV inh)
CN(C)CCN(Cc1ccco1)C(=O)c1cc2c(Cl)nc3ccccc3c2s1	HCMV antiviral inconclusive, MARV entry inh 14.6µM, HCV inh 10µM
Cc1ccc(NC(=O)COC(=O)c2c(-c3ccccc3)noc2C)cc1	HCV inh inconclusive (no result: MARV entry inh, Lassa entry inh)
Cc1cc2oc3c(c(=O)c2cc1C)C(c1ccc(C(C)C)cc1)N(c1nc(C)c(C)s1)C3=O (stereo not given)	none (no result: HCV inh)
CN1CCN(CC(O)COC(c2ccccc2)c2ccccc2)CC1 (stereo not given)	HCMV antiviral inconclusive, MARV entry inh inconclusive, HCV inh 15.8µM
COc1cccc(C(=O)N(Cc2cc3cc4c(cc3nc2N(C)C)OCO4)CC2CCCO2)c1 (stereo not given)	none (no result: HCMV antiviral, MARV entry inh, HCV inh, Lassa entry inh)
C=CC(=O)N1c2ccccc2Sc2ccc(NC(=O)OCC)cc21	MARV entry inh inconclusive, HCV inh inconclusive, Lassa entry inh inconclusive, FMDV inh 13µM
CC[C@]12c3[nH]c4ccccc4c3CCN1C(=O)C(CC(=O)NCC13CC4CC(CC(C4)C1)C3)C[C@@H]2C(=O)N1CCN(C(=O)C2CC2)CC1 (stereo not given in full)	HCV inh 22µM, FMDV inh inconclusive (no result: MARV entry inh, Lassa entry inh)
COc1ccc(NC(=O)CC2C(=O)N(c3cccc(C)c3)C(=O)N2Cc2cccnc2)cc1 (stereo not given)	HCMV antiviral inconclusive (no result: MARV entry inh, HCV inh)
COc1ccc(CNC(=O)Cn2nc(C)c3nn(-c4ccc(Cl)cc4)c(C)c3c2=O)cc1	none (no result: MARV entry inh, HCV inh)
COCc1cc(N2CCOCC2)nc(-c2ccccc2)n1	MARV entry inh 10µM, HCV inh inconclusive
Cn1c(N2CCN(c3ccccn3)CC2)nc2c1c(=O)n(Cc1ccccc1Cl)c(=O)n2C	none
O=[N+]([O-])c1ccc(NN=Cc2cc(Br)ccc2O)nc1	HCMV antiviral -100, MARV entry inh inconclusive, HCV inh inconclusive, Lassa entry inh inconclusive
CCCCOc1ccc(N(CC(=O)NCC2CCCO2)C(=O)CCC(=O)Nc2nccs2)cc1 (stereo not given)	none
CCC(C)NCCOCCOc1ccc(Cl)cc1Br (stereo not given)	MARV entry inh inconclusive, HCV inh 35µM, Lassa entry inh inconclusive
CC1CC(C)C[N+](=C2C=C(N3CCCC3)CC(C)(C)C2)C1 (stereo not given)	HCMV antiviral -102, HCV inh 3.5µM, FMDV inh inconclusive (no result: MARV entry inh, Lassa entry inh)
Cn1nc(-c2ccccc2)nc1-c1ccccc1	none (no result: MARV entry inh, Lassa entry inh)
COc1ccc2c(-c3ccc(S(N)(=O)=O)cc3)c(-c3ccc(S(C)(=O)=O)cc3)sc2c1	HCV inh 25.1µM (no result: MARV entry inh, Lassa entry inh)
CCCNC(=O)C1CCC(Cn2c(=O)c3sccc3n(CC(=O)N(CC)CC)c2=O)CC1 (stereo not given)	none (no result: MARV entry inh, HCV inh)
Cc1ccn2c(Nc3ccc4c(c3)OCO4)c(-c3ccc(N(C)C)cc3)nc2c1	MARV entry inh inconclusive (no result: HCV inh)
CC(=O)OC[C@H]1O[C@@H](ON=CC[C@@H]2C=C[C@@H](OC(C)=O)[C@@H](COC(C)=O)O2)[C@@H](OC(C)=O)[C@@H](OC(C)=O)[C@@H]1OC(C)=O	none (no result: HCMV antiviral, HCV inh, Lassa entry inh, FMDV inh)
COc1cccc(NC(=O)Nc2ccncc2)c1	none
CCOc1ccc(-c2cc3nc(C4CCN(C(=O)OC(C)(C)C)CC4)c(C(=O)Nc4c(C)cccc4C)cn3n2)cc1	MARV entry inh 7.08µM (no result: HCV inh)
Clc1ccc(C[n+]2cc(-c3ccccc3)n3c2CCC3)cc1Cl	HCMV antiviral -72, MARV entry inh inconclusive, Lassa entry inh inconclusive
Cc1ccc(NC(=S)NCC2CCCO2)cc1C (stereo not given)	none
Fc1ccc(CNCCc2c[nH]c3ccccc23)cc1	MARV entry inh 10µM
CCN(CC)CCOC(=O)c1ccc(NC(=O)c2cn(-c3ccccc3)nc2-c2cccs2)cc1	MARV entry inh inconclusive, HCV inh 7.9µM, Lassa entry inh inconclusive
CC(=O)Nc1ccc(C(=O)Nc2ccc(S(=O)(=O)Nc3nccc(C)n3)cc2)cc1	none (no result: MARV entry inh, Lassa entry inh)
O=C(c1ccccc1)c1ccccc1NC(=O)C1CCCN1Cc1ccccc1 (stereo not given)	HCMV antiviral -60, HCV inh inconclusive (no result: MARV entry inh, Lassa entry inh)
Cn1c(=O)[nH]c(=O)c2c1nc(Br)n2C/C=N/NC(N)=S	none (no result: MARV entry inh, HCV inh, Lassa entry inh, FMDV inh)
CCn1c(=O)c2c(nc3n2CCCN3CCc2ccc(OC)c(OC)c2)n(C)c1=O	FMDV inh inconclusive
CN1CCN(c2ncc3nc(CCc4ccccc4)c(=O)n(CCC#N)c3n2)CC1	none (no result: HCMV antiviral, MARV entry inh, HCV inh, Lassa entry inh)
Clc1ccc(-c2c[n+](Cc3cccc(Cl)c3)c3n2CCC3)cc1	HCMV antiviral -94
CCN(CC1CCCO1)C(=O)c1cc(COc2ccc(F)cc2F)on1 (stereo not given)	none (no result: HCV inh)
COc1ccc2cc3c(N)nn(C(=O)c4ccccc4[N+](=O)[O-])c3nc2c1	HCMV antiviral -70.0, MARV entry inh inconclusive, HCV inh inconclusive, Lassa entry inh inconclusive
Cc1ccc(CNC(=O)C2CCN(S(=O)(=O)Cc3ccccc3)CC2)cc1	none (no result: HCV inh)
CCOc1ccc(CCNC(=O)CCSCc2ccc(Cl)cc2)cc1OCC	none (no result: MARV entry inh, HCV inh)
COc1ccc(C(=O)N=c2c(C#N)cc3c(=O)n4cccc(C)c4nc3n2Cc2ccco2)cc1	none (no result: HCMV antiviral, HCV inh, Lassa entry inh, FMDV inh)
CC[C@]12c3[nH]c4ccccc4c3CCN1C(=O)C(CC(=O)NCc1ccco1)C[C@@H]2C(=O)N1CCN(C(=O)C2CC2)CC1 (stereo not given in full)	HCV inh 0.79µM (no result: MARV entry inh, Lassa entry inh)
S=c1[nH]nc(Cc2ccc(Br)cc2)n1/N=C/c1ccc(Cl)cc1	HCMV antiviral -67, MARV entry inh inconclusive, Lassa entry inh inconclusive
CCOc1ccc(C(c2c(O)cc(C)n(Cc3ccco3)c2=O)N2CCCCC2)cc1 (stereo not given)	Lassa entry inh inconclusive (no result: MARV entry inh, HCV inh)
CCN(CC)S(=O)(=O)c1ccc2oc(SCC(=O)Nc3cc(C)on3)nc2c1	HCMV antiviral inconclusive, MARV entry inh inconclusive, HCV inh 6.31µM, Lassa entry inh inconclusive
Cc1noc(/C=C/N(C)C)c1S(=O)(=O)N1CCN(c2ccc(F)cc2)CC1	HCMV antiviral -62 (no result: MARV entry inh, Lassa entry inh)
Cc1ccc(N(C)C(=O)Cn2nc(Cc3ccncc3)c3ccccc3c2=O)cc1C	HCMV antiviral inconclusive (no result: HCV inh)
Cc1onc(-c2ccccc2)c1C(=O)OCC(=O)Nc1ccc(Cl)cc1	HCV inh 10µM (no result: MARV entry inh, Lassa entry inh)
CC(C)(C)C(=O)N1CCN(CCN2C(=O)c3cccc4cccc(c34)C2=O)CC1	Lassa entry inh inconclusive

Screening results: PubChem, National Center for Advancing Translational Sciences (NCATS)
